Test results reported in the supplement of paper PMC11732987, “Enantioselective OTUD7B fragment discovery through chemoproteomics screening and high-throughput optimisation” (Communications Chemistry, 2025).

Columns and labels:
Assay in all cases: log2 ratio of Biotin-Ahx-Ub-VS probe labelling (compound/DMSO); higher = less target engagement, active = hit call of the paper (q ≤ 0.05, log2 ratio ≤ -1)
Conditions in all cases: treatment time: 3 h
[1] = compound: CCC1N(CCc2sccc12)C(=O)CCl
How it was run: (§1)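 Compound at 50 or 200 µM, or DMSO, was applied for 3 h in triplicate to HEK293T lysate (495 µg per sample, Tris/CHAPS/IGEPAL buffer with protease inhibitors), after which Biotin-Ahx-Ub-VS was added at 0.5 µM final for 1 h. The labelled DUBs were pulled down with NeutrAvidin, digested with LysC and trypsin, and run by diaPASEF LC-MS/MS. Ratios are averaged base-two logs of compound over DMSO from median-normalised label-free quantities by unpaired t-test, counting only proteins with at least 2 unique peptides.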

[2] = compound: CN1c2ccccc2C(CS1(=O)=O)NC(=O)CCl
How it was run: as §1

[3] = compound: Cl.ClCC(=O)N1CCc2ncncc2C1
How it was run: as §1

[4] = compound: Cl.Cn1ncc2C(CCCc12)NC(=O)CCl
How it was run: as §1

[5] = compound: ClCC(=O)NC1CCOc2ccccc12
How it was run: as §1

[6] = compound: ClCC(=O)NC1CCCc2ccccc12
How it was run: (§2)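 HEK293T lysate (495 µg per sample, in Tris/CHAPS/IGEPAL buffer with protease inhibitors) was treated in triplicate with compound over a concentration series or DMSO for 3 h, then with Biotin-Ahx-Ub-VS (0.5 µM final) for 1 h. Labelled DUBs were NeutrAvidin-enriched, digested with LysC and trypsin, and run by diaPASEF LC-MS/MS. Spectronaut label-free protein quantities were global-median-normalised. Values are average log2 ratios compound/DMSO from an unpaired t-test, using proteins with ≥2 unique peptides.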

[7] = compound: ClCC(=O)N[C@@H]1CCCc2ccccc12
How it was run: as §2

[8] = compound: ClCC(=O)N[C@H]1CCCc2ccccc12
How it was run: as §2

[9] = compound: CCC1N(CCc2cc(OC)c(Cl)cc12)C(=O)CCl
How it was run: as §1

[10] = compound: CCCC1N(CCc2cc(OC)c(OC)cc12)C(=O)CCl
How it was run: as §1

Measured: log2 ratio of Biotin-Ahx-Ub-VS probe labelling

PSMD7 (UniProt P51665)
Sequence of UniProt P51665 (P51665 whole entry): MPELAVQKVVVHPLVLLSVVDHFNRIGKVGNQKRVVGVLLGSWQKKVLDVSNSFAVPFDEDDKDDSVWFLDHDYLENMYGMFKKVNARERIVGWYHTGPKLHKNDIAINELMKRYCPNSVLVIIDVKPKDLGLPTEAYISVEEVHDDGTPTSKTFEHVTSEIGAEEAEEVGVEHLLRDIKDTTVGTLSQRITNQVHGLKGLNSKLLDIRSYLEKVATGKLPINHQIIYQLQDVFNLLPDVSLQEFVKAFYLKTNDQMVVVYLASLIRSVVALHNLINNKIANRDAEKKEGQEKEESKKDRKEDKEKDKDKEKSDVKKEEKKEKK
inactive: [1]; compound concentration: 50uM 0.0196 | [1]; compound concentration: 200uM -0.639 | [2]; compound concentration: 50uM -1.31 | [2]; compound concentration: 200uM 0.533 | [3]; compound concentration: 50uM -3.61 | [3]; compound concentration: 200uM 0.0399 | [4]; compound concentration: 50uM 0.173 | [4]; compound concentration: 200uM 0.483 | [5]; compound concentration: 50uM 1.07 | [5]; compound concentration: 200uM 1 | [6]; compound concentration: 0.78uM -0.113 | [6]; compound concentration: 1.56uM -0.191 | [6]; compound concentration: 3.13uM -0.247 | [6]; compound concentration: 6.25uM -0.311 | [6]; compound concentration: 12.5uM -0.243 | [6]; compound concentration: 25uM -0.439 | [6]; compound concentration: 50uM -0.166 | [6]; compound concentration: 100uM 0.0296 | [6]; compound concentration: 200uM -0.486 | [7]; compound concentration: 0.78uM -0.113 | [7]; compound concentration: 1.56uM 0.319 | [7]; compound concentration: 3.13uM 0.0163 | [7]; compound concentration: 6.25uM -0.0645 | [7]; compound concentration: 12.5uM 0.0151 | [7]; compound concentration: 25uM 0.0566 | [7]; compound concentration: 50uM -0.252 | [7]; compound concentration: 100uM 0.0397 | [7]; compound concentration: 200uM 0.357 | [8]; compound concentration: 0.78uM 0.0931 | [8]; compound concentration: 1.56uM 0.0292 | [8]; compound concentration: 3.13uM 0.0943 | [8]; compound concentration: 6.25uM -0.111 | [8]; compound concentration: 12.5uM -0.00799 | [8]; compound concentration: 25uM -0.0922 | [8]; compound concentration: 50uM 0.0424 | [8]; compound concentration: 100uM -0.132 | [8]; compound concentration: 200uM -0.169 | [9]; compound concentration: 50uM 0.122 | [9]; compound concentration: 200uM 1.79 | [10]; compound concentration: 50uM 0.742 | [10]; compound concentration: 200uM 0.149

UniProt Q8TE49
Sequence of UniProt Q8TE49 (Q8TE49 whole entry): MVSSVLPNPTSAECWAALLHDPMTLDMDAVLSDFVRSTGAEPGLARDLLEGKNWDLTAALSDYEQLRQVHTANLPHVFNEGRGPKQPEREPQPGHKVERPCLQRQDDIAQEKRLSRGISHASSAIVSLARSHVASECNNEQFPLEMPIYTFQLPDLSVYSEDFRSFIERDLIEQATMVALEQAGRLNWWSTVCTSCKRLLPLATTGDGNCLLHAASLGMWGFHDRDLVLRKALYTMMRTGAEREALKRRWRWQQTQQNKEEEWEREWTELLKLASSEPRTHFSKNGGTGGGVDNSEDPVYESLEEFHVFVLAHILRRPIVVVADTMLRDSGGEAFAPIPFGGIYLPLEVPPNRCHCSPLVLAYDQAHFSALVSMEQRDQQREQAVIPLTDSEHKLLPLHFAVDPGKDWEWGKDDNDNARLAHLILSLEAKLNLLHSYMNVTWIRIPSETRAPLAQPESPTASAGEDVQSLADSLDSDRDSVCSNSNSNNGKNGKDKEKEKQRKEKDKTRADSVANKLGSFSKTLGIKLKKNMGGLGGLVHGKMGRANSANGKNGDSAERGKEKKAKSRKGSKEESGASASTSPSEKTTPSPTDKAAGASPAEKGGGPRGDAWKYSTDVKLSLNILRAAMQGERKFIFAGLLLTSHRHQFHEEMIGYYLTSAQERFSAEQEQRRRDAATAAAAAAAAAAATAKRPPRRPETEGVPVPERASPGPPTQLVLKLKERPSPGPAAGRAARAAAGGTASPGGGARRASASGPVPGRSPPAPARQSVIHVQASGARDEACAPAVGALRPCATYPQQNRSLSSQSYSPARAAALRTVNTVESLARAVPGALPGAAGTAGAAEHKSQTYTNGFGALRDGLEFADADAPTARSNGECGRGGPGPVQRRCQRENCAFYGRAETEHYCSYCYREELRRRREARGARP
active: [2]; compound concentration: 50uM -1.25 | [2]; compound concentration: 200uM -2.71 | [3]; compound concentration: 200uM -1.55 | [4]; compound concentration: 50uM -2.22 | [4]; compound concentration: 200uM -2.78 | [5]; compound concentration: 200uM -1.23 | [6]; compound concentration: 0.78uM -1.71 | [6]; compound concentration: 1.56uM -1.79 | [6]; compound concentration: 3.13uM -1.77 | [6]; compound concentration: 6.25uM -1.34 | [6]; compound concentration: 12.5uM -1.27 | [6]; compound concentration: 25uM -2.03 | [6]; compound concentration: 50uM -2.39 | [6]; compound concentration: 100uM -2.75 | [6]; compound concentration: 200uM -3.99 | [7]; compound concentration: 6.25uM -1.72 | [7]; compound concentration: 50uM -1.33 | [7]; compound concentration: 200uM -1.69 | [8]; compound concentration: 1.56uM -1.6 | [8]; compound concentration: 3.13uM -1.78 | [8]; compound concentration: 6.25uM -1.41 | [8]; compound concentration: 25uM -2.19 | [8]; compound concentration: 50uM -2.93 | [8]; compound concentration: 100uM -3.39 | [8]; compound concentration: 200uM -3.55 | [9]; compound concentration: 200uM -1.15
inactive: [1]; compound concentration: 50uM -0.281 | [1]; compound concentration: 200uM -0.466 | [3]; compound concentration: 50uM -0.364 | [5]; compound concentration: 50uM -0.839 | [7]; compound concentration: 0.78uM -0.577 | [7]; compound concentration: 1.56uM -0.173 | [7]; compound concentration: 3.13uM -0.995 | [7]; compound concentration: 12.5uM -0.347 | [7]; compound concentration: 25uM -0.135 | [7]; compound concentration: 100uM -0.0704 | [8]; compound concentration: 0.78uM -1.04 | [8]; compound concentration: 12.5uM -0.835 | [9]; compound concentration: 50uM 0.126 | [10]; compound concentration: 50uM -0.481 | [10]; compound concentration: 200uM -1.23
